# Residue numbers refer to the chain shown, from its start.
# Key:
# Assay in all cases: yeast three-hybrid, YBZ-1, SC-Leu-His + 0.5 mM 3-AT, 4 days
# Conditions in all cases: tags: N-Gal4 AD-HA kept; label: inside an RPR1-promoter hybrid RNA with tandem MS2 sites; ssRNA
# [1] = target: PUM1 PUF domain R4-TNG (Homo sapiens, UniProt Q14671 828-1176, N971T;H972N;Q975G)
# Procedure, shortened: (§1)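 Sequencing with Illumina followed PCR amplification of the repeat regions from transformants grown four days on SC-Leu (input) or SC-Leu-His + 0.5 mM 3-AT (selection). The transformants were strain YBZ-1 with a LexA–MS2 coat fusion and a HIS3 reporter, carrying Pumilio-1 PUF domain libraries and matching RNA elements. The interaction score is the log change in variant frequency from input to selection, computed in log2 with a pseudocount of 1 for absent variants.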
# [2] = target: PUM1 PUF domain R4-HRV (Homo sapiens, UniProt Q14671 828-1176, N971H;H972R;Q975V)
# Procedure, shortened: as §1
# [3] = target: PUM1 PUF domain R4-PYT (Homo sapiens, UniProt Q14671 828-1176, N971P;H972Y;Q975T)
# Procedure, shortened: as §1
# [4] = target: PUM1 PUF domain R4-LHS (Homo sapiens, UniProt Q14671 828-1176, N971L;Q975S)
# Procedure, shortened: as §1
# [5] = target: PUM1 PUF domain R4-WSA (Homo sapiens, UniProt Q14671 828-1176, N971W;H972S;Q975A)
# Procedure, shortened: as §1
# [6] = target: PUM1 PUF domain R1-KAR (Homo sapiens, UniProt Q14671 828-1176, S863K;R864A;Q867R)
# Procedure, shortened: as §1
# [7] = target: PUM1 PUF domain R4-ACC (Homo sapiens, UniProt Q14671 828-1176, N971A;H972C;Q975C)
# Procedure, shortened: as §1
# [8] = target: T1, PUM1 PUF domain R6-TFT (Homo sapiens, UniProt Q14671 828-1176, N1043T;Y1044F;Q1047T)
# T1 sequence: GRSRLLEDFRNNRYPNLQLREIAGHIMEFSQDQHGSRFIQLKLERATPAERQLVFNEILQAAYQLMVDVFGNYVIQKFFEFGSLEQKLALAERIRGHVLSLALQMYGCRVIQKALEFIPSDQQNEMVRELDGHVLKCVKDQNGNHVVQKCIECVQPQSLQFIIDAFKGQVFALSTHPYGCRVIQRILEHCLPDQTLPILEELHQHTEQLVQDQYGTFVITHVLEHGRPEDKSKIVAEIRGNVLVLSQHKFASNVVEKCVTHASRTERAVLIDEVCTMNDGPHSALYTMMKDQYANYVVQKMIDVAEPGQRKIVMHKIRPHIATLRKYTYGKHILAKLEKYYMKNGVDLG
# Procedure, shortened: as §1
# [9] = target: PUM1 PUF domain R5-FFV (Homo sapiens, UniProt Q14671 828-1176, C1007F;R1008F;Q1011V)
# Procedure, shortened: as §1
# [10] = target: PUM1 PUF domain R5-RYK (Homo sapiens, UniProt Q14671 828-1176, C1007R;R1008Y;Q1011K)
# Procedure, shortened: as §1
# [11] = target: PUM1 PUF domain R3-ERS (Homo sapiens, UniProt Q14671 828-1176, C935E;Q939S)
# Procedure, shortened: as §1
# [12] = target: PUM1 PUF domain R1-KGQ (Homo sapiens, UniProt Q14671 828-1176, S863K;R864G)
# Procedure, shortened: as §1
# [13] = target: PUM1 PUF domain R5-SLH (Homo sapiens, UniProt Q14671 828-1176, C1007S;R1008L;Q1011H)
# Procedure, shortened: as §1
# [14] = target: PUM1 PUF domain R5-NRR (Homo sapiens, UniProt Q14671 828-1176, C1007N;Q1011R)
# Procedure, shortened: as §1
# [15] = target: PUM1 PUF domain R5-KGW (Homo sapiens, UniProt Q14671 828-1176, C1007K;R1008G;Q1011W)
# Procedure, shortened: as §1
# [16] = target: PUM1 PUF domain R2-VFV (Homo sapiens, UniProt Q14671 828-1176, N899V;Y900F;Q903V)
# Procedure, shortened: as §1
# [17] = target: PUM1 PUF domain R1-RMQ (Homo sapiens, UniProt Q14671 828-1176, S863R;R864M)
# Procedure, shortened: as §1
# [18] = target: PUM1 PUF domain R8-CYP (Homo sapiens, UniProt Q14671 828-1176, N1122C;Q1126P)
# Procedure, shortened: as §1
# [19] = target: PUM1 PUF domain R8-MYW (Homo sapiens, UniProt Q14671 828-1176, N1122M;Q1126W)
# Procedure, shortened: as §1
# [20] = target: T2, PUM1 PUF domain R6-TWV (Homo sapiens, UniProt Q14671 828-1176, N1043T;Y1044W;Q1047V)
# T2 sequence: T1 sequence with F217W, T220V
# Procedure, shortened: as §1
sequence,measurement,setting,value
GGCUAGAACUAGUGGAUCCCCCGGCGCCCGGCGGCUCGAGCCCGGGUAAGUGUAUAUAGUCUGCAUGCCGCCGGGCGCCAUGCCUGCAGGUCGACUCUAGAAAACAUG,binding signal,[1],2.66 log2 enrichment (interaction score)
same,binding signal,[2],2.89 log2 enrichment (interaction score)
same,binding signal,[3],7.53 log2 enrichment (interaction score)
same,binding signal,[4],3.86 log2 enrichment (interaction score)
same,binding signal,[5],2.96 log2 enrichment (interaction score)
GGCUAGAACUAGUGGAUCCCCCGGCGCCCGGCGGCUCGAGCCCGGGUAAGUGUAAAUAGUCUGCAUGCCGCCGGGCGCCAUGCCUGCAGGUCGACUCUAGAAAACAUG,binding signal,[6],2.23 log2 enrichment (interaction score)
same,binding signal,[7],2.56 log2 enrichment (interaction score)
same,binding signal,[8],3.71 log2 enrichment (interaction score)
same,binding signal,[3],4.57 log2 enrichment (interaction score)
same,binding signal,[9],2.23 log2 enrichment (interaction score)
same,binding signal,[5],1.33 log2 enrichment (interaction score)
same,binding signal,[10],3.8 log2 enrichment (interaction score)
GGCUAGAACUAGUGGAUCCCCCGGCGCCCGGCGGCUCGAGCCCGGGUAAGUGUAAGUAGUCUGCAUGCCGCCGGGCGCCAUGCCUGCAGGUCGACUCUAGAAAACAUG,binding signal,[11],2.54 log2 enrichment (interaction score)
GGCUAGAACUAGUGGAUCCCCCGGCGCCCGGCGGCUCGAGCCCGGGUAAGUGUAAAUGGUCUGCAUGCCGCCGGGCGCCAUGCCUGCAGGUCGACUCUAGAAAACAUG,binding signal,[12],2.56 log2 enrichment (interaction score)
GGCUAGAACUAGUGGAUCCCCCGGCGCCCGGCGGCUCGAGCCCGGGUAAGUGUACAUAGUCUGCAUGCCGCCGGGCGCCAUGCCUGCAGGUCGACUCUAGAAAACAUG,binding signal,[1],0.22 log2 enrichment (interaction score)
same,binding signal,[2],1.98 log2 enrichment (interaction score)
same,binding signal,[3],6.02 log2 enrichment (interaction score)
same,binding signal,[5],2.8 log2 enrichment (interaction score)
GGCUAGAACUAGUGGAUCCCCCGGCGCCCGGCGGCUCGAGCCCGGGUAAGUGUGAAUAGUCUGCAUGCCGCCGGGCGCCAUGCCUGCAGGUCGACUCUAGAAAACAUG,binding signal,[13],3.2 log2 enrichment (interaction score)
GGCUAGAACUAGUGGAUCCCCCGGCGCCCGGCGGCUCGAGCCCGGGUAAGUGUCAAUAGUCUGCAUGCCGCCGGGCGCCAUGCCUGCAGGUCGACUCUAGAAAACAUG,binding signal,[14],6.16 log2 enrichment (interaction score)
same,binding signal,[15],3.14 log2 enrichment (interaction score)
same,binding signal,[10],4.4 log2 enrichment (interaction score)
GGCUAGAACUAGUGGAUCCCCCGGCGCCCGGCGGCUCGAGCCCGGGUAAGUGUAAAAAGUCUGCAUGCCGCCGGGCGCCAUGCCUGCAGGUCGACUCUAGAAAACAUG,binding signal,[16],5.17 log2 enrichment (interaction score)
GGCUAGAACUAGUGGAUCCCCCGGCGCCCGGCGGCUCGAGCCCGGGUAAGUGUAAAUCGUCUGCAUGCCGCCGGGCGCCAUGCCUGCAGGUCGACUCUAGAAAACAUG,binding signal,[12],4.94 log2 enrichment (interaction score)
same,binding signal,[17],5.34 log2 enrichment (interaction score)
GGCUAGAACUAGUGGAUCCCCCGGCGCCCGGCGGCUCGAGCCCGGGUAAGCGUAAAUAGUCUGCAUGCCGCCGGGCGCCAUGCCUGCAGGUCGACUCUAGAAAACAUG,binding signal,[18],4.27 log2 enrichment (interaction score)
same,binding signal,[19],2.44 log2 enrichment (interaction score)
GGCUAGAACUAGUGGAUCCCCCGGCGCCCGGCGGCUCGAGCCCGGGUAAGUGUAAAUUGUCUGCAUGCCGCCGGGCGCCAUGCCUGCAGGUCGACUCUAGAAAACAUG,binding signal,[6],6.7 log2 enrichment (interaction score)
same,binding signal,[12],5.42 log2 enrichment (interaction score)
GGCUAGAACUAGUGGAUCCCCCGGCGCCCGGCGGCUCGAGCCCGGGUAAGUGAAAAUAGUCUGCAUGCCGCCGGGCGCCAUGCCUGCAGGUCGACUCUAGAAAACAUG,binding signal,[20],2.6 log2 enrichment (interaction score)

# — paper PMC8384837, “Expanding the binding specificity for RNA recognition by a PUF domain”
